Measurements taken from PubChem BioAssay (NCATS).
Inconclusive results are not listed. Activity calls are given as the source filed them. The call rests on the fitted dose curve; in most records, active means well fitted cell-killing curve with a large enough effect; inconclusive means small, poorly fitted or top-dose-only effect, or effect the other way; inactive means no such curve, though single readings can be large or run the other way. Positions of bridges follow the written chain, without caps; N, C: chain ends. Non-standard residues stand in square brackets, D forms with d. Residues, ends and D or L forms follow the SMILES beside them. ξ: configuration not given here. *: point of attachment. Octanoyl(6-Me) = CCC(C)CCCCC(=O)*; ξThr(3R) = C[C@@H](O)C(N)C(=O)O; dDab = NCC[C@@H](N)C(=O)O; Dab = NCC[C@H](N)C(=O)O

experiment: Quantitative High-Throughput drug screen in 47 multiple myeloma cell lines against the NCATS MIPE library collection: AMO1_DSMZ cell viability assay (AID 1918927; further: nearly all actives have a fitted effect of over 30% in size); conditions: AMO1 myeloma cells viability, CellTiter-Glo ATP luminescence, 48 h; series mostly up to 45.8 µM
Outline: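 Primary qHTS used for cherry-picking: cells at 500/well, library compounds for 48 h (37C, 5% CO2), luminescent ATP assay.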
Potency means the concentration at half of the fitted maximal effect.

| Compound | Potency |
| --- | --- |
| O=c1c(O)c(-c2ccc(O)c(O)c2)oc2cc(O)ccc12 | 10.5 µM (active) |
| COc1cccc2c1C(=O)c1c(O)c3c(c(O)c1C2=O)C[C@@](O)(C(C)=O)C[C@H]3O[C@H]1C[C@H](N)[C@H](O)[C@H](C)O1 | 0.118 µM (active) |
| CCCCCN=C(N)NN=Cc1c[nH]c2ccc(OC)cc12 | 1.32 µM (active) |
| O=C(Nc1cccc(Nc2ncc(Br)c(NCCc3cnc[nH]3)n2)c1)N1CCCC1 | inactive |
| COc1cc(C(=O)NC2CCN(C)CC2)ccc1Nc1ncc2c(n1)N(C1CCCC1)CCC(=O)N2C(C)C | 9.35 µM (active) |
| CO[C@@H]1[C@@H](O)[C@H](O)[C@@H](n2c3c(Cl)cccc3c3c4c(c5c6cccc(Cl)c6[nH]c5c32)C(=O)NC4=O)O[C@@H]1CO | 0.166 µM (active) |
| O=C1NC(=O)[C@@H](c2cn3c4c(cccc24)CCC3)[C@H]1c1c[nH]c2ccccc12 | 0.0469 µM (active) |
| O=C(Nc1nnc(-c2ccco2)o1)c1cc(-c2ccccc2)nc2ccccc12 | 9.35 µM (active) |
| COc1cc(C(C)C)c(Oc2cnc(NC(CO)CO)nc2N)cc1I | 14.8 µM (active) |
| CNC(=O)Nc1ccc(-c2nc(N3CC4CCC(C3)O4)c3cnn(C4CCC5(CC4)OCCO5)c3n2)cc1 | 0.0166 µM (active) |
| CCC[C@H]1C[C@H](C(=O)N[C@@H]([C@@H]2O[C@@H](SC)[C@@H](O)[C@@H](O)[C@@H]2O)[C@H](C)Cl)N(C)C1 | inactive |
| C#CCC(Cc1cnc2nc(N)nc(N)c2n1)c1ccc(C(=O)N[C@@H](CCC(=O)O)C(=O)O)cc1 (stereo not given in full) | inactive |
| CC(C)(N)c1ccc(-c2nc3ccccc3nc2-c2ccccc2)cc1 | 14.8 µM (active) |
| C[C@H]1COc2c(N3CCN(C)CC3)c(F)cc3c(=O)c(C(=O)O)cn1c23 | inactive |
| C=C1C(=CC=C2CCC[C@]3(C)[C@@H]([C@H](C)CCCC(C)(C)O)CC[C@@H]23)C[C@@H](O)C[C@@H]1O | 0.935 µM (active) |
| Cc1ccc2nc(NCCN)c3ncc(C)n3c2c1 | 8.33 µM (active) |
| CCC(C)CCCCC(=O)N[C@@H](CCN)C(=O)NC(C(=O)N[C@H](CCN)C(=O)N[C@@H]1CCNC(=O)C([C@@H](C)O)NC(=O)[C@@H](CCN)NC(=O)[C@@H](CCN)NC(=O)[C@@H](CC(C)C)NC(=O)[C@H](Cc2ccccc2)NC(=O)[C@H](CCN)NC1=O)[C@@H](C)O (stereo partly drawn) ({Octanoyl(6-Me)}-[Dab][ξThr(3R)][dDab][dDab][Dab]F[dL][dDab][dDab][ξThr(3R)]; lactam 4-C) | inactive |
| COc1ccc2c(c1OC)C(=O)OC2[C@H]1c2c(cc3c(c2OC)OCO3)CCN1C (stereo not given in full) | 0.0743 µM (active) |
| NC1=N[C@H]2[C@H](CS[C@H]2CCCCC(=O)O)N1 | inactive |
| CC(=O)O[C@]1(C(C)=O)CC[C@H]2[C@@H]3C=C(C)C4=CC(=O)CC[C@]4(C)[C@@H]3CC[C@@]21C | 8.33 µM (active) |
